Potency data for 32 molecules are collected here from PubChem BioAssay (Tox21).

Structures are written as SMILES. Results filed as inconclusive are left out. Entries that show only a call come without a potency. Active and inactive are the calls of the source. Unless noted, calls come from the whole dose curve; as a rule, active = well fitted cell-killing curve with a large enough effect in the repeat runs; inconclusive = weak or mixed curves, or effect the other way; inactive = no such curve, though single readings can be large or run the other way.

Bile acid receptor (Homo sapiens), sequence (Q96RI1 whole entry, looked up): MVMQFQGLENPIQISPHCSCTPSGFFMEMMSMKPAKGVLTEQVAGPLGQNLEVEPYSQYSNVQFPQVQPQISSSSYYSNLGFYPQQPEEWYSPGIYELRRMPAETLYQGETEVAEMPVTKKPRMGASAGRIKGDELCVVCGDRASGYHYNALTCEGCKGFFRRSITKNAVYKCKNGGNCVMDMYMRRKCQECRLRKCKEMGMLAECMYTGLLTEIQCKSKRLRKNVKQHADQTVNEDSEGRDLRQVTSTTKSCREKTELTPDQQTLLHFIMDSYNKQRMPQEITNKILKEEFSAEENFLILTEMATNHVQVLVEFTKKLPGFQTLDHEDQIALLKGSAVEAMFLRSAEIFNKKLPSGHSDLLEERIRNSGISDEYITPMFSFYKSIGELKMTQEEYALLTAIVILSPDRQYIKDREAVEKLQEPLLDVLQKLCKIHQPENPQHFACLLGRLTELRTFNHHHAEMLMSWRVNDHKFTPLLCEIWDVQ

In one assay the target is Peroxisome proliferator-activated receptor delta (Homo sapiens) (UniProt Q03181). As to the kind of experiment: qHTS assay to identify small molecule antagonists of the peroxisome proliferator-activated receptor delta (PPARd) signaling pathway (AID 743215; active = well fitted inhibition curve with a large enough effect in the signal ratio in the repeat runs, not every such curve was filed as active; the % refers to the signal ratio;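 note: cells stimulated with agonist L165041 at 300 nM final during compound exposure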). The conditions noted are these: HEK293H PPARd-UAS-bla, beta-lactamase FRET ratio, antagonist, 17 h; series mostly up to 62 µM. In short, it runs like this: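 HEK293H GeneBLAzer PPARd UAS-bla reporter cells; cpd + L165041 300 nM final, 17 h 37 C; LiveBLAzer B/G FRET substrate 2 h RT; fluorescence intensity read-out. Antagonist mode.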
Peroxisome proliferator-activated receptor delta (Homo sapiens), sequence (Q03181 whole entry, looked up): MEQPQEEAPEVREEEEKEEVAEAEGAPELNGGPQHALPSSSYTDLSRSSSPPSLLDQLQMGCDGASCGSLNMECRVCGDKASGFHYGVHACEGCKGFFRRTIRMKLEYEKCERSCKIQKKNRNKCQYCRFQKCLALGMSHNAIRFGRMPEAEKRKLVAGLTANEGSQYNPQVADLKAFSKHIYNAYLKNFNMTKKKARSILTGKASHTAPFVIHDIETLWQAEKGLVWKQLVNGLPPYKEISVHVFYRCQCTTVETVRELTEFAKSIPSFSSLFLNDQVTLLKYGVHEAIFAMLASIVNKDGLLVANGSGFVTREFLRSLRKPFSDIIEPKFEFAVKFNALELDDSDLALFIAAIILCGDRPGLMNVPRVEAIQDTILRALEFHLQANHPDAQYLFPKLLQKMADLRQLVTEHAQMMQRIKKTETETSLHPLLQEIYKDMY
In general terms: In qHTS, concentration-response curves come from the screen itself.
In the case of `CC(CCO)CCc1ccccc1` (stereo not drawn), the Potency entry was “inactive”. Regarding `Cc1oncc1C(=O)Nc1ccc(C(F)(F)F)cc1`, the Potency entry is “inactive”. Take `N#C/C(=C1\SCC(c2ccccc2Cl)S1)n1ccnc1` (stereo not drawn): the Potency result was “inactive”.

The target of a further assay is Bile acid receptor (Homo sapiens) (UniProt Q96RI1). Briefly: qHTS assay to identify small molecule antagonists of the farnesoid-X-receptor (FXR) signaling pathway (AID 743217; active = well fitted inhibition curve with a large enough effect in the signal ratio in the repeat runs, not every such curve was filed as active; the % refers to the signal ratio; note: potency is the fitted concentration of half-maximal effect). The following applies: HEK293T FXR-UAS-bla, beta-lactamase ratio, CDCA-stimulated, 16 h; series mostly up to 62.6 µM. The method, boiled down:
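Read-out: beta-lactamase FRET fluorescence (LiveBLAzer B/G substrate, 2 h, room temperature) in GeneBLAzer FXR-UAS-bla HEK 293T cells. Compounds were co-dosed with 50 uM chenodeoxycholic acid (final) and incubated 16 h at 37 °C.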
On to `CN(C)CCOC1=Cc2ccccc2Sc2ccc(Cl)cc21`, for which the Potency result is “inactive”. Regarding `CCOCCn1c(C2CCN(CCc3ccc(C(C)(C)C(=O)O)cc3)CC2)nc2ccccc21`, the Potency entry was “inactive”. In the case of `CCCC(=O)O[C@]1(C(=O)COC(=O)CC)CC[C@H]2[C@@H]3CCC4=CC(=O)CC[C@]4(C)[C@H]3[C@@H](O)C[C@@]21C`, the Potency entry was “inactive”. As for `Oc1ccc(Nc2ccccc2)cc1`, the Potency result is “inactive”. Regarding `COC(=O)CC(=O)C(C)(C)C`, the Potency result is “inactive”. The same measure, in the same setting: under `CC(=O)[C@H]1CC[C@H]2[C@@H]3C[C@H](C)C4=CC(=O)CC[C@]4(C)[C@H]3[C@@H](O)C[C@]12C` stands “inactive”; under `Fc1ccccc1[C@@H](F)COC1CCC(Nc2ncnc3[nH]ncc23)CC1` (stereo partly drawn), 43.6 µM (active); under `CC(C)(C)C(=O)C(Oc1ccc(Cl)cc1)n1ccnc1` (stereo not drawn), “inactive”. As to `C=CCOC(=O)/C=C\C(=O)OCC=C`, the Potency entry is “inactive”. For `NC(=O)N(O)[C@@H]1C=C[C@H](Oc2cccc(Oc3ccc(F)cc3)c2)C1`, the Potency entry was “inactive”. As for `COC(=O)c1cc(S(N)(=O)=O)ccc1OC`, the Potency result was “inactive”. As for `CC(CCO)CCc1ccccc1` (stereo not drawn), the Potency entry was “inactive”. As to `COC(=O)c1cc(Cl)ccc1NS(=O)(=O)C(F)(F)F`, the Potency entry was “inactive”. For the molecule `Cc1oncc1C(=O)Nc1ccc(C(F)(F)F)cc1`, the Potency entry is “inactive”. For the molecule `CCCCC/C(=C\c1ccccc1)CO`, the Potency result is “inactive”.

Tested on in another assay: not listed separately
As to the kind of experiment: qHTS assay to identify small molecule agonists of the farnesoid-X-receptor (FXR) signaling pathway - cell viability counter screen (AID 743218). Note: nearly all actives have a fitted effect of over 45% in size. Note: potency is the fitted concentration of half-maximal effect. The conditions noted are these: FXR-bla HEK293T viability, CellTiter-Glo luminescence, 16 h; series mostly up to 62.6 µM. In short, it runs like this:
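Luminescence from CellTiter-Glo, read after 30 min at RT, reports viability of GeneBLAzer FXR-UAS-bla HEK 293T cells treated 16 h with compounds in the wells used for the beta-lactamase reporter.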
`CC(COc1ccc(C(C)(C)C)cc1)OS(=O)OCCCl` (stereo not drawn): the Potency entry was “inactive”. Turning to `Cc1ccc(Nc2nccc(N(C)c3ccc4c(C)n(C)nc4c3)n2)cc1S(N)(=O)=O`, the Potency entry is “inactive”. The same measure, in the same setting: the figure for `O=C(N[C@@H](c1ccccc1)[C@@H]1CCCCN1)c1cccc(C(F)(F)F)c1Cl` is 43.6 µM (active); for `CC(=O)[C@H]1CC[C@H]2[C@@H]3C[C@H](C)C4=CC(=O)CC[C@]4(C)[C@H]3[C@@H](O)C[C@]12C` it is “inactive”; for `CCNC(=O)N1CCN(CCCC(c2ccc(F)cc2)c2ccc(F)cc2)CC1` it is “inactive”. Same read-out and setting: the entry for `c1cc[c]([Bi]([c]2ccccc2)[c]2ccccc2)cc1` is “inactive”; for `CCOC(=O)N1CCC(n2c(=O)[nH]c3cc(Cl)ccc32)CC1` it is “inactive”; for `CCn1cc(C(=O)O)c(=O)c2cc(F)c(N3CCNCC3)nc21` it is “inactive”. With `CC(=O)OCC(=O)[C@@]12OC(C)(C)O[C@@H]1C[C@H]1[C@@H]3C[C@H](F)C4=CC(=O)C=C[C@]4(C)[C@@]3(F)[C@@H](O)C[C@@]12C`, the Potency result was “inactive”. Consider `CN(C)C(=O)Nc1ccc(Oc2ccc(Cl)cc2)cc1`, for which the Potency result was “inactive”. As to `CC[C@H](NC(=O)c1cc(F)ccc1NS(=O)(=O)c1cccc2cccnc12)c1ccccc1`, the Potency result was “inactive”. For `Nc1ccc(Cl)cc1[N+](=O)[O-]`, the Potency result is “inactive”. With `O=C(O)C(Cc1cc(I)c(O)c(I)c1)c1ccccc1` (stereo not drawn), the Potency entry is “inactive”. In the case of `CC(C)(C)C(=O)C(Oc1ccc(Cl)cc1)n1ccnc1` (stereo not drawn), the Potency entry is “inactive”. With `C=CCOC(=O)/C=C\C(=O)OCC=C`, the Potency result was “inactive”. For the molecule `CCC(C(=O)OCCN(CC)CC)c1ccccc1` (stereo not drawn), the Potency entry was “inactive”. The same measure, in the same setting: under `COC(=O)c1cc(S(N)(=O)=O)ccc1OC` stands “inactive”.

`COc1ccc(CCC(=O)c2c(O)cc(O[C@@H]3O[C@H](CO)[C@@H](O)[C@H](O)[C@H]3O[C@@H]3O[C@@H](C)[C@H](O)[C@@H](O)[C@H]3O)cc2O)cc1O`: the Potency result is “inactive”. Regarding `O=C(O)Cc1ccc(-c2ccccc2)cc1`, the Potency result was “inactive”. `CC(CCO)CCc1ccccc1` (stereo not drawn): the Potency entry was “inactive”. Turning to `COC(=O)c1cc(Cl)ccc1NS(=O)(=O)C(F)(F)F`, the Potency entry is “inactive”. Turning to `Cc1oncc1C(=O)Nc1ccc(C(F)(F)F)cc1`, the Potency entry was “inactive”. Consider `C[Si]1(C)O[Si](C)(C)O[Si](C)(C)O1`, for which the Potency entry is “inactive”. `CCCCC/C(=C\c1ccccc1)CO`: the Potency result was “inactive”. Still for that read-out and setting: under `N#C/C(=C1\SCC(c2ccccc2Cl)S1)n1ccnc1` (stereo not drawn) stands “inactive”.
